Screening results deposited in PubChem by The Scripps Research Institute Molecular Screening Center.
Only some compounds are listed: those with a hit (about 3.5% of all), similar ones and a draw of the others.
MITF inh: blocks human microphthalmia-associated transcription factor. O75030. AlphaScreen MITF homodimerization, bead proximity signal. inhibition, % at 2.6 µM. 0.91% of 650,000 active; in the data active = inhibition above about 50%;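 also: 0% = vehicle wells with protein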
TEAD-YAP block: TEAD-YAP interaction inhibition | HEK-TIYL cells, TEAD-Gal4/YAP UAS-luciferase luminescence | inhibition, % at 9.12 µM | 1.4% of 640,000 active; in the data active = inhibition above about 32%;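 also: 0% = median of test compound wells and 100% = reference inhibitor wells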
FBW7 act: activators of human E3 ligase FBW7; 0.13% of 650,000 active; normalized activity (activation), % at 26.1 µM; Q969H0; AlphaScreen FBW7–phospho-cyclin E peptide binding, activator screen; in the data active = normalized activity above about 1.9%;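 also: purified mutant Fbw7 with reduced substrate affinity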
Target sequence (Q969H0 whole entry, looked up): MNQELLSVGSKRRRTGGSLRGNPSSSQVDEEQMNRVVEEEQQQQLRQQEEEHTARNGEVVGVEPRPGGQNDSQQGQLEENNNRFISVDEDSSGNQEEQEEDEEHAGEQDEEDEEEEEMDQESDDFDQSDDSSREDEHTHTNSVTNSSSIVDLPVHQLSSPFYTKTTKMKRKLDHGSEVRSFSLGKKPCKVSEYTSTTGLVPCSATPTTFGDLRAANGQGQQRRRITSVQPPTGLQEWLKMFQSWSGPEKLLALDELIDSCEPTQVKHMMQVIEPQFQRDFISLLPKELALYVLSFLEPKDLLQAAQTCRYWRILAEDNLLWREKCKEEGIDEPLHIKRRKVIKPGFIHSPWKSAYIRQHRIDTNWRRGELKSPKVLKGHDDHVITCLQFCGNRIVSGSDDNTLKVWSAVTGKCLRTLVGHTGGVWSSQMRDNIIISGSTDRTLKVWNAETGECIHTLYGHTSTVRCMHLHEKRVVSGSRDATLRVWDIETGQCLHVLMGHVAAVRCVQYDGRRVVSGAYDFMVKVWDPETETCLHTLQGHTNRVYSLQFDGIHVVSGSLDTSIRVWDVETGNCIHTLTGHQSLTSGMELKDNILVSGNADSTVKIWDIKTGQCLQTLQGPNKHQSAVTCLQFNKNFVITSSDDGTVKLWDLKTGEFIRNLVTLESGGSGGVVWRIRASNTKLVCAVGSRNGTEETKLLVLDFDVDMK
GPR151 ag: human GPR151 activation; AID 1508602; PathHunter beta-arrestin GPR151 cells, luminescence; 1% of 650,000 active; activation, % at 11.2 µM; Q8TDV0; in the data active = activation above about 4.9%;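 also: 0% = median of compound wells and 100% = cells with positive control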
MITF inh conf: human MITF inhibition, confirmation. shares compounds with MITF inh. AlphaScreen MITF homodimerization, biotin/His-MITF beads. inhibition, % at 2.6 µM. 16% of 4,700 active;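 active = inhibition above a cutoff derived from the DMSO control wells, cut at about 28% in these data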;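 also: 0% = MITF dimer wells with DMSO only; inhibitors lower the bead chemiluminescence by keeping MITF from dimerizing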
AlphaScreen DR: counter-screen: compounds optically interfering with AlphaScreen | shares compounds with MITF inh | AlphaScreen optical interference counterscreen, cell-free | IC50, µM | 6% of 480 active | AID 1259373; call rule not given here
AlphaScreen intf2: optically interferes with AlphaScreen signal; 7.6% of 4,700 active; shares compounds with MITF inh; inhibition, % at 2.6 µM; LysRS AlphaScreen counterscreen, signal interference, triplicate; AID 1259376;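 active = inhibition above a cutoff derived from the DMSO control wells, cut at about 30% in these data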
Active calls of the source: *; nt = not tested or not shown.

SMILES	MITF inh	TEAD-YAP block	FBW7 act	GPR151 ag	MITF inh conf	AlphaScreen intf2	others
CCOC(=O)c1c(-c2ccc(C)cc2)csc1NC(=O)CN1CCOCC1	4.0	6.2	0.1	0.5	nt	nt
OC(CNCCCn1ccnc1)COc1ccccc1 (stereo unspecified)	75.1*	4.4	-0.2	-0.3	6.5	17.4
Nc1ccc(NCCO)c(N)c1	56.6*	-1.1	-1.1	-1.1	51.7*	-5.2	AlphaScreen DR=>5.9
COc1cc(CN2CCN(C3CCCCCC3)CC2)cc(OC)c1O	57.7*	-8.5	0.6	0.1	5.9	13.6
O=C1CCCN1c1cccc([N+](=O)[O-])c1	10.0	7.2	0.5	-0.5	nt	nt
O=C(CSc1nc2c(cnn2-c2ccc(F)cc2)c(=O)[nH]1)Nc1ccc2c(c1)OCO2	15.9	14.3	0.2	-0.6	nt	nt
CC(C)(C)C(=O)COC(=O)[C@@H]1CC(O)CN1S(=O)(=O)c1ccc(F)cc1 (stereo partly specified)	59.8*	13.5	-0.1	1.7	0.4	-1.8
O=C(NCCO)c1cccc(-c2cccs2)c1	58.9*	1.0	-0.1	2.6	58.9*	1.3	AlphaScreen DR=>8.06
Cn1cccc1CN1CCN(Cc2ccncc2)CC1	63.6*	-0.2	-0.4	-0.7	-3.4	4.5
CC(C)(C)c1ccccc1OCCCN1CCNCC1	59.8*	-15.3	-0.3	-0.6	3.2	3.8
CC1(C)CC(=O)N(CC(=O)N2CCCCCC2)c2ccccc2S1	5.0	-3.6	0.0	4.0	nt	nt
Nc1c(Cl)ncnc1N1CCOCC1	18.3	6.6	0.0	0.1	nt	nt
COc1ccc(CN2CCN(C(=O)c3ccccc3)CC2)c(OC)c1OC	25.3	-5.8	0.0	0.3	nt	nt
O=C(O)c1ccccc1-c1cc(C(=O)O)c2cc(Br)ccc2n1	1.1	11.3	-0.1	-0.7	nt	nt
Cc1cnc(NC(=O)CN2CCC(O)(c3ccccn3)CC2)s1	-1.4	2.6	-0.1	0.1	nt	nt
CN(C)CCNCCCOc1ccccc1	55.7*	11.0	0.3	-1.6	4.7	16.4
O=C(CCc1ccccc1)Nc1sc2c(c1C(=O)O)CCC2	14.2	4.7	0.1	-1.6	nt	nt
CC(C)[C@@H]1NC(=O)[C@H]2CN(C(=O)NC3CCCCC3)CCN2C1=O	71.3*	-3.3	-0.2	1.1	68.2*	-11.5	AlphaScreen DR=>6.48
COc1ccc(CN2CCN(C(=O)c3ccccc3)CC2)c(OC)c1	59.8*	15.0	-0.1	0.0	9.1	9.3
Cc1cc([N+](=O)[O-])ccc1NC(=O)C1CC(=O)N(C2CCCCC2)C1 (stereo unspecified)	15.3	4.5	0.0	0.7	nt	nt
CCN1CCN(CCCOc2ccc(C)cc2Br)CC1	62.9*	-0.2	-0.2	-1.3	13.9	10.8
C(=C\c1ncc2ccccn12)/c1ccccc1	56.5*	-36.2	0.4	-3.2	-70.1	-11.4
O=C(CNCc1ccccn1)Nc1ccc([N+](=O)[O-])cc1C(=O)Nc1ccccc1F	75.1*	-7.5	-1.9	-1.9	17.9	24.0
O=C(O)CCCCCNS(=O)(=O)c1ccc([N+](=O)[O-])cc1	-1.2	-1.1	0.0	-0.7	nt	nt
Cc1cc(C)cc(NC(=O)c2cnc3ccc(C)cn3c2=O)c1	-2.7	5.9	0.1	-1.1	nt	nt
SMILES	MITF inh	TEAD-YAP block	FBW7 act	GPR151 ag	MITF inh conf	AlphaScreen intf2	others
COc1ccc(C(=O)CSc2nnc(-c3ccc4c(c3)OCO4)o2)cc1OC	85.7*	1.1	0.1	-0.3	-21.1	-5.7
CCS(=O)(=O)N1CCc2ccc(NS(=O)(=O)C(C)C)cc2C1	-4.1	-2.2	-0.1	-1.1	nt	nt
Cc1nn(C(=O)c2ccc3c(c2)OCO3)c(N)c1-c1ccccc1	51.6*	-31.9	-0.1	-1.6	1.7	6.2
CCN(CC)C(=O)C1=CC2([N+](=O)[O-])CN(CC(=O)O)CC([N+](=O)[O-])(C1)C2 (stereo unspecified)	8.7	-1.2	0.1	2.1	nt	nt
CCOC(=O)C1CCN(Cc2ccc(O)c3ncccc23)CC1	71.8*	55.3*	-1.9	0.0	113.5*	100.3*
CCOC(=O)N/N=C/C1=CCC2CC1C2(C)C (stereo unspecified)	6.9	7.1	-0.1	0.0	nt	nt
COc1ccc(N(CC(=O)Nc2cc(C)ccc2OC)S(C)(=O)=O)c(OC)c1	6.4	8.7	-0.1	-1.4	nt	nt
CCc1nnc(NS(=O)(=O)c2ccc(NC(=O)COc3ccccc3)cc2)s1	65.4*	4.3	-0.1	0.1	-3.5	-3.0
CC(C)CC(c1nnnn1CC1CCCO1)N1CCN(c2cccc(Cl)c2)CC1 (stereo unspecified)	84.3*	1.9	0.2	0.3	2.5	8.8
Cc1ccc(-c2nnc(Cc3ccccc3)o2)cc1	-10.4	-58.3	0.0	-2.2	nt	nt
O=C1Nc2ccccc2/C1=C/C=C/c1ccco1	7.7	-65.9	0.1	0.5	nt	nt
O=C(O)CCCCC1SCC2NC(=O)NC21 (stereo unspecified)	122.2*	-1.8	-0.4	-0.7	124.4*	100.6*
COc1cccc(OC)c1C(=O)N1CCN(Cc2ccncc2)CC1	74.9*	1.9	-0.3	1.1	-11.8	-4.9
O=C(N1CCCCCC1)C1(S(=O)(=O)c2ccc(Cl)cc2)CC1	62.3*	11.0	0.0	1.0	3.0	-1.4
O=C(Nc1nc(CC(=O)N2CCc3ccccc3C2)cs1)C1CC1	59.0*	12.9	0.0	0.7	-2.3	-0.5
CCNC(=O)N1CCC(Cn2c(COc3ccccc3)nc3ccccc32)CC1	3.4	-8.0	0.0	0.3	nt	nt
CN(CCc1ccccn1)Cc1ccc([N+](=O)[O-])cc1	74.7*	-5.5	-0.2	0.3	0.2	5.9
CCC1CCCCN1S(=O)(=O)c1ccc(OC)cc1 (stereo unspecified)	3.8	6.8	-0.1	0.3	nt	nt
C/C(=C\c1ccccc1)C(=O)CCN(C)C	2.4	17.4	-0.1	-0.6	nt	nt
C=CCOC(=O)C1=C(C)NC(=O)NC1c1cn(-c2ccccc2)nc1-c1ccc(Br)cc1 (stereo unspecified)	-0.6	-3.4	-0.1	0.5	nt	nt
Clc1cccc(-c2cnn3c(NCCc4cccnc4)ccnc23)c1	0.7	26.5	1.0	-0.2	nt	nt
O=C(Nc1cc2c3c(c1)CCC(=O)N3CCC2)C1CC1	3.4	15.4	0.0	0.6	nt	nt
CCOCCOC(=O)C1=C(C)NC2=C(C(=O)CC(c3ccc(Cl)cc3)C2)C1c1ccc(O)cc1 (stereo unspecified)	17.1	5.7	0.3	-1.0	nt	nt
CC(C)N(CCNc1nc2ccccc2c2nc(-c3cccnc3)nn12)Cc1ccco1	11.9	13.7	0.2	-0.2	nt	nt
COc1ccc(CN2CCN(Cc3cccc(OC)c3OC)CC2)cc1Br	75.1*	-3.9	0.2	1.5	9.5	17.6
O=C(NC1(c2ccccc2)CC1)C1CC(Cc2ccc(F)cc2)=NO1 (stereo unspecified)	-5.6	-7.7	-0.1	1.7	nt	nt
